Rows were chosen to be rich in hits. Some 7.5% of all compounds tested hit in one or more screens of this group.
FLuc counter: inhibits or activates purified firefly luciferase, miR-21 counter-screen; purified FLuc, Km substrates, luminescence inhibition; 360,000 compounds, 6.9% hits; P08659; Potency, µM (top dose mostly 57.5 µM), without a hit: at the top dose activity change, negative = inhibition, hits mostly inhibitors;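 further: plate controls were vehicle for no effect and reference inhibitor for full effect; nearly all actives have a fitted effect of over 55% in size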
Target sequence (P08659 whole entry, looked up): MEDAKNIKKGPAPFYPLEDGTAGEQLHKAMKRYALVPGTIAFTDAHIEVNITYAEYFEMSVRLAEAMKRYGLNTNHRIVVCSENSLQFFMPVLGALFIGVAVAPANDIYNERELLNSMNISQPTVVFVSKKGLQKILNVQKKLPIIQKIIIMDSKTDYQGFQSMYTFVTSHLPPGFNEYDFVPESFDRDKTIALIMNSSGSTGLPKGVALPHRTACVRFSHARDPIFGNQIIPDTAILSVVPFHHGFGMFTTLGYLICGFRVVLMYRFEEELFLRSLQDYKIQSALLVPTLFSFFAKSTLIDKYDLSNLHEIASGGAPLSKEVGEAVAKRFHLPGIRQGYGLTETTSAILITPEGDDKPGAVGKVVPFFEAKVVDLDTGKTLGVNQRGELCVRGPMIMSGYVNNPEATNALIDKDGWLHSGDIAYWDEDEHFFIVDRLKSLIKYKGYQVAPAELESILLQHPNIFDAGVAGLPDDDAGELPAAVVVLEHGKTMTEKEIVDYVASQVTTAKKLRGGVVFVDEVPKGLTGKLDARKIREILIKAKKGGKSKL
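Purified P. pyralis luciferase (10nM final) with 10uM D-luciferin and 10uM ATP (Km levels) in 50mM Tris acetate pH 7.5, 10mM Mg acetate, 0.01% Tween-20, 0.05% BSA; qHTS 6-point titration, ~60 µM downward; luminescence read.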
ELG1 genotoxic: induces genotoxicity in HEK293T cells with luciferase-tagged ELG1; Potency, µM (doses to about 46 µM), without a hit: at the top dose activity change, positive = activation, most hits filed as activators; 330,000 compounds, 1.3% hits; AID 504466; HEK293T ELG1-luciferase reporter, luminescence, 16 h; further: % of control where 0% means no effect; nearly all actives have a fitted effect of over 60% in size
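DMSO vehicle served as control against compound-treated ELG1-luciferase HEK293T cells; exposure lasted 16 hr at 37 °C and 5% CO2, followed by ONE-Glo luminescence detection after 30 min.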
SMN2 splice enh: increases expression of the SMN2 splice variant; Potency, µM (top dose mostly 46.1 µM), for inactives: top-dose activity change, positive = activation, actives largely listed as activators; HEK293 SMN2-luciferase splicing reporter, luminescence, 30-36 h; 210,000 compounds, 2.8% hits; further: % of control where 0% means no effect; nearly all actives have a fitted effect of over 55% in size
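HEK293 cells carry an SMN2 minigene-luciferase reporter in which exon 7 inclusion puts luciferase in frame. Cells were seeded at 2000 cells/well, attached for 10-12 hours, then exposed to compounds for 30-36 hours at 37C before ONE-Glo luminescence.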
NPC1 promoter act: activators of NPC1 promoter; Huh7 NPC1 promoter luciferase reporter, 24 h; Potency, µM (highest dose often 9.22 µM), for inactives: at the highest dose activation, actives largely listed as activators; 320,000 compounds, 2.4% hits; AID 485313; further: % of control where 0% means no effect; nearly all actives have a fitted effect of over 60% in size
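Quantitative HTS used a cell-based reporter: Huh7 cells stably bearing the NPC1 promoter upstream of luciferase were treated with compounds for 24 h, and promoter activation was read as luminescence.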
Luc counter: counter-screen: inhibitors of Kinase-Glo firefly luciferase. Q27757. Kinase-Glo luciferase, ATP luminescence, 8 min. Potency, µM (doses to about 38.3 µM), inactives show top-dose activity change, negative = inhibition, actives largely listed as inhibitors. 200,000 compounds, 0.28% hits. AID 1379; further: on the % scale 0 is the no-effect control and ±100 the full control effect; nearly all actives have a fitted effect of over 60% in size
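Inhibition of Kinase-Glo luciferase light generation was assessed at 10 uM ATP in pH 7.2 imidazole buffer, with luminescence measured after eight minutes at ambient temperature.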
Rab9 promoter act: activators of Rab9 promoter; Potency, µM (series often up to 9.22 µM), without a hit: at the top dose activation, negative = inhibition, most hits filed as activators; AID 485297; Huh7 Rab9 promoter-luciferase reporter, luminescence, 24 h; 320,000 compounds, 2.8% hits; further: % of control where 0% means no effect; nearly all actives have a fitted effect of over 60% in size
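Steps: seed 1500 Huh7 Rab9-luc cells per well, rest 2 h at 37 °C; add compound in DMSO; incubate 24 h; add luciferase reagent, 10 min ambient; read luminescence.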
* marks the source's active call; other numbers are inactive results; ? = inconclusive; . = no result given; [ ] = dose if it differs, or a comment. The call rests on the fitted dose curve; in most records, active means well fitted curve in the direction sought with a large enough effect; inconclusive means small, poorly fitted or top-dose-only effect, or another doubt; inactive means no such curve, though single readings can be large; an effect the other way counts as inactive or inconclusive. Potency means the concentration at half of the fitted maximal effect.

SMILES	FLuc counter	ELG1 genotoxic	SMN2 splice enh	NPC1 promoter act	Luc counter	Rab9 promoter act
COc1ccccc1CNC(=O)[C@@H](NC(=O)C1CCN(C(=O)[C@@H]2CCCN2C(=O)OC(C)(C)C)CC1)C(C)C	-1.1%	3.6%	.	3.2%	.	-8.5%
COCCN1C(=O)/C(=C/c2ccc(N3CCCC3)cc2)SC1=S	?	8.1%	13.6%	?	-9.8%	?
Cc1csc(Nc2ccc(C(=O)O)cc2)n1	?	5.6%	.	20.1%	.	15.9%
COc1ccccc1NC(=O)c1cnc(SCC(=O)N2CCCc3ccccc32)n(C)c1=O	1.69µM*	.	.	.	.	.
COc1cccc(OC)c1C(=O)Nc1cccc(C(=O)Nc2cccc(C(=O)O)c2)c1	9.53µM*	-1.5%	.	7.3%	.	6.6%
CCc1ccc(NC(=O)c2ccc3c(c2)nnn3CC)cc1	-19.1%	.	.	.	.	.
CC(=O)Nc1ccc(S(=O)(=O)NC2(C(F)(F)F)NC(=O)N(CCc3ccc(F)cc3)C2=O)cc1 (stereo unspecified)	-16.6%	.	-17.8%	.	.	.
O=C(CSc1nnc(-c2ccccn2)o1)Nc1ccc(F)cc1	5.9%	?	.	2µM*	.	?
Cc1noc(C)c1COC(=O)CNC(=O)c1cccc(F)c1	-2.0%	0.4%	2.8%	-4.1%	-0.2%	2.3%
CCC(=O)N1CC2(CC(c3cccc(NC(=O)COc4ccc(Cl)cc4)c3)=NO2)C[C@@H]1C(N)=O (stereo partly specified)	16.9µM*	-3.3%	.	1.8%	.	-2.4%
Cc1cc2n(n1)CCC(=O)N2Cc1ccc(C(=O)Nc2cccc(C(F)(F)F)c2)cc1	-15.5%	.	.	.	.	.
CCn1cc(/C=C(\NC(=O)c2ccccc2Cl)C(=O)NCCN2CCOCC2)c2ccccc21	16.9µM*	-3.5%	.	0.5%	.	-1.0%
CCc1cccc(C)c1NC(=O)Cn1ccn(-c2cccc(OC)c2)c(=O)c1=O	-19.6%	.	.	.	.	.
O=C(Nc1nccs1)c1ccc(COc2ccc(F)cc2)o1	15.1µM*	3.3%	14.8%	?	-3.3%	?
O=C(NCCN1CCOCC1)/C(=C/c1ccco1)NC(=O)c1ccccc1	1.8%	4.8%	.	1.3%	.	2.9%
COc1ccccc1NC(=O)C1=C(C)Nc2nc(SCc3ccc(Cl)cc3)nn2C1c1ccccc1Cl (stereo unspecified)	6.4%	.	8.7%	.	.	.
COc1cccc(-c2csc(NNC(=O)c3cccs3)n2)c1	?	5.6%	.	-4.4%	.	-2.3%
Cc1cc(NC(=O)Nc2cccc([N+](=O)[O-])c2)no1	-9.4%	-4.0%	-1.3%	11.2%	-2.3%	9.9%
COc1ccc([C@]23Cc4cc(C#N)ccc4C(O2)c2c(cc(-c4ccccc4)oc2=O)O3)cc1	-0.8%[11.5 µM]	.	.	1.2%[1.84 µM]	.	-3.8%[1.84 µM]
O=C1c2nc3cc(-c4ccco4)[nH]n3c(=O)c2CN1C1CCCCC1	2.39µM*	?	.	28.4%	.	14.4%
O=C(NC(=S)Nc1ccccc1Br)c1ccco1	10.7µM*	?	.	?	.	?
COc1ccc(/C=C/C(=O)Oc2cccc(/C=N/NC(=O)COc3c(C)cccc3C)c2)cc1	-13.6%	?	?	1.58µM*	0.5%	2.82µM*
CCOC(=O)CSc1nnc(NC(=O)c2cccc([N+](=O)[O-])c2C)s1	?	0.4%	8.9%	-2.1%	3.9%	0.5%
CCOc1ccc(-c2cc(CCCC(=O)Nc3cc(OC)ccc3OC)no2)cc1	6.01µM*	-8.8%	-16.8%	-3.6%	-0.9%	-4.1%
O=C(NCc1nc(-c2ccccc2)no1)c1cccs1	-2.3%	-0.8%	-10.9%	0.9%	-5.7%	-3.6%
SMILES	FLuc counter	ELG1 genotoxic	SMN2 splice enh	NPC1 promoter act	Luc counter	Rab9 promoter act
O=C(OCCc1ccccc1)c1cc(O)c(O)c(O)c1	23.9µM*	?	.	-1.9%	.	16.0%
COc1ccc(/C=C2\CCc3ccccc3C2=O)cc1Cn1nc(C)cc1C	13.5µM*	18.5%	-29.0%	-10.0%	-3.4%	-2.0%
O=C(O)c1ccc(CN2C(=O)c3ccc(C(=O)O)cc3C2=O)cc1	0.9%	1.4%	.	1.1%	.	-1.9%
Cc1ccc(-c2cc3c(n2-c2ccccc2F)CC(C)(C)CC3=O)cc1	-0.6%	.	-5.0%	.	.	.
COc1ccc(CCNC(=O)Cn2c(=O)n(-c3cc(OC)c(OC)c(OC)c3)c(=O)c3ccccc32)cc1OC	2.5%	.	-0.8%	.	.	.
Cc1ccc(Cn2ccc(NC(=O)c3noc4c3CCCC4)n2)cc1	?	20.6µM*	2.7%	?	5.8%	?
COc1cc(C)c(C)cc1S(=O)(=O)Nc1cccc(-c2ccc(N3CCOCC3)nn2)c1	26.9µM*	.	.	.	.	.
CCC(=NCc1ccccc1)c1c(C(F)(F)F)[nH]n(-c2nc3ccccc3s2)c1=O	12µM*	?	-1.7%	19.8%	-0.7%	2.9%
CCCCN(C)C(=O)CCC(=O)Nc1ccc2nc(N3CCOCC3)cc(C)c2c1	?	5.9%	20µM*	?	0.2%	?
COc1ccc2c(c1)C(=NN)c1cc(OC)ccc1-2	10.7µM*	3.7%	-10.0%	28.8%	4.0%	?
O=C(C1CCN(C2CCN(CC3CC=CCC3)CC2)CC1)N1CCOCC1 (stereo unspecified)	0.6%	-0.4%	.	-3.6%	-7.7%	-12.2%
O=C(O)c1cc(Cl)c(Cl)cc1C(=O)Nc1cccc2cccnc12	-16.7%	0.0%	4.3%	0.1%	0.5%	1.2%
O=C(N/N=C/c1ccco1)c1cccc(N2CCCC2=O)c1	19µM*	17.7%	?	11.6%	-12.1%	22.5%
O=C(CSc1ccccc1)N(c1ccc(Br)cc1)c1nccs1	-3.3%	0.2%	-0.5%[1.84 µM]	-1.7%	-3.0%	1.6%
Cc1ccc(Nc2nc(-c3sc(NC(=O)c4ccco4)nc3C)cs2)cc1	16.9µM*	-2.1%	-60.5%	7.4%	-0.3%	3.0%
O=C1c2ccccc2C(=O)N1CCSc1ccccc1	4.26µM*	11.6µM*	?	2.82µM*	-4.9%	?
CCOC(=O)Cc1csc(NC(=O)c2csc(C)c2)n1	?	?	-8.4%	11.3%	-1.3%	-0.1%
Cc1ccc(Cl)cc1NC(=O)c1sc2nc(C)c(C)c(C)c2c1N	2.3%	.	-5.6%	.	.	.
O=C(Nc1ccc(NC(=O)C2CC2)nc1)c1cnccn1	-20.7%	?	?	3.2%	-7.0%	14.4%
Cc1cccc(Nc2cc(C)c3c(O)cccc3n2)c1C	16.9µM*	-0.1%	-3.6%	14.1%	-2.3%	14.1%
CCN1C(=S)SC(=O)C1=C1C=C(C)N(CCOC)C(C)=C1	2.39µM*	1.64µM*	?	0.398µM*	-0.3%	0.794µM*
CCc1ccc2nc(N3CCC(C(=O)NCCC(C)C)CC3)sc2c1	1.9µM*	.	-7.0%	.	.	.
COc1ccccc1/C=N/NC(=O)c1sc(C)nc1C	?	-0.7%	-3.2%	-9.3%	-2.5%	-4.9%
C[C@]12c3[nH]c4ccc(Cl)cc4c3CCN1C(=O)[C@@H](CC(=O)NCCc1ccccn1)C[C@@H]2C(=O)N1CCCCC1	.	-1.5%	.	.	.	.
CC(=O)c1sc(NC(=O)c2cccc(C)c2)nc1C	6.75µM*	5.17µM*	14.1µM*	3.16µM*	-22.8%	2µM*

Compound activity: PubChem, National Center for Advancing Translational Sciences (NCATS)
